LmPK inhibitor: qHTS Assay for Inhibitors of Leishmania Mexicana Pyruvate Kinase (LmPK) | Q27686 | purified LmPK, Kinase-Glo ATP luminescence, 1 h | Potency, µM (doses to about 57.5 µM), without a hit: top-dose activity change, negative = inhibition, actives largely listed as inhibitors | 0.37% of 290,000 active; note: potency is the fitted concentration of half-maximal effect; % is set by controls: 0 for no effect and ±100 for the full control effect
Target sequence (Q27686 whole entry, looked up): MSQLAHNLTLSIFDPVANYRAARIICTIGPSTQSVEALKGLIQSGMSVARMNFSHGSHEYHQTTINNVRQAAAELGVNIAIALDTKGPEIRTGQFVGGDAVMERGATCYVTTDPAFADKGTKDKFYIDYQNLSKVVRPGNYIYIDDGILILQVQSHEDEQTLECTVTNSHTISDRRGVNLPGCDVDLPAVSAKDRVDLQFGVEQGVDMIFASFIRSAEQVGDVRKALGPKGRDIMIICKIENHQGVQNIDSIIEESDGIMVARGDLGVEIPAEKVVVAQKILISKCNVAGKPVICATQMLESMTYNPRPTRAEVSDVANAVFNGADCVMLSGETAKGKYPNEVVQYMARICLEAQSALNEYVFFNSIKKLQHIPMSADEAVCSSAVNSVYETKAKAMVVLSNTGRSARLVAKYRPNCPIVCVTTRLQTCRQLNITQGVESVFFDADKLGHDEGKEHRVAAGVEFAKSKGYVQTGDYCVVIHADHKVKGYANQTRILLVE
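Pyruvate kinase activity monitored as ATP production (luciferase luminescence). Conditions: 0.1 nM enzyme, 0.5 mM PEP, 0.1 mM ADP, 1 h, RT; normalized against uninhibited and no-enzyme wells.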
FBPA Giardia inh: qHTS Assay for Inhibitors of Fructose-1,6-bisphosphate Aldolase from Giardia Lamblia | Potency, µM (top dose mostly 59.6 µM), without a hit: top-dose activity, negative = inhibition, usual class: inhibitors | A8B2U2 | 0.71% of 290,000 active | purified Giardia FBPA; note: potency is the fitted concentration of half-maximal effect; % is set by controls: 0 for no effect and ±100 for the full control effect; nearly all actives have a fitted effect of over 55% in size
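40 nM FBPA preincubated 10 min at RT with compound (up to 57.5 uM final), then substrate plus GAPDH/TPI/NAD/arsenate coupling and diaphorase/resazurin added. Fluorescence read after 20 min at RT, 525/598 nm.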
RE007 growth inh: qHTS Assay for Inhibitors of the HIV-1 protein Vpr | S. pombe RE007 Vpr strain, BacTiter-Glo ATP luminescence, 24 h | AID 651644, 2012 | Potency, µM (highest dose often 92.2 µM), for the others: top-dose activity change, negative = less growth, hits mostly inhibitors | 0.21% of 360,000 active; active = well fitted falling curve with a large enough effect; inconclusive = small, poorly fitted or top-dose-only effect; inactive = no such curve, though single readings can be large or run the other way; note: potency is the fitted concentration of half-maximal effect; % is set by controls: 0 for no effect and ±100 for the full control effect; nearly all actives have a fitted effect of over 50% in size
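Fission yeast RE007 carrying one integrated HIV-1 vpr copy, seeded at OD 0.01 in PMG+AL medium with 23 nL pinned compound. Grown 24 h at 30 degrees; viability read by BacTiter-Glo luminescence after 5 min.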
Shiga inhibitor: A qHTS for Small Molecule Inhibitors of Shiga Toxin; AID 2315, 2010; inhibition, % at 38.7 µM; 9.2% of 290,000 active; Vero cells, Shiga toxin protein synthesis inhibition reporter; in the data active = inhibition mostly above about 28%, no sharp cut-off; inactive = mostly below about 43%; note: 0% is about no effect
Tb PYK inh: qHTS of Trypanosoma Brucei Inhibitors | pyruvate kinase (Trypanosoma brucei), Q57TT1 | TbPYK enzyme, Kinase-Glo Plus ATP luminescence, 45 min | Potency, µM (top dose mostly 76.8 µM), for the others: at the top dose activity, negative = inhibition, usual class: inhibitors | 0.12% of 410,000 active; note: potency is the fitted concentration of half-maximal effect; % is set by controls: 0 for no effect and ±100 for the full control effect; nearly all actives have a fitted effect of over 50% in size
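T. brucei PYK with substrate was exposed to pin-transferred compounds across a concentration series, then started with 130 uM ADP (final). After 45 min at room temperature, Kinase-Glo Plus luminescence was read, normalized and curve-fitted.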
CHX counter: Cycloheximide Counterscreen for Small Molecule Inhibitors of Shiga Toxin | cell reporter, cycloheximide protein synthesis inhibition counterscreen | max response, % | 12% of 300,000 active | AID 2314, 2010; in the data active = max response mostly above about 13%, no sharp cut-off; inactive = mostly below about 14%; note: read at 38.3 µM for the half of the compounds with a filed dose; 0% is about no effect
* marks the source's active call; other numbers are inactive results; ? = inconclusive; / = no result shown; [ ] = another dose, or the depositor's remark. Shown is part of a subset that was picked to be rich in hits. Unless noted, calls come from the whole dose curve; as a rule, active = well fitted curve in the direction sought with a large enough effect; inconclusive = small, poorly fitted or top-dose-only effect, or another doubt; inactive = no such curve, though single readings can be large; an effect the other way counts as inactive or inconclusive.

SMILES	LmPK inhibitor	FBPA Giardia inh	RE007 growth inh	Shiga inhibitor	Tb PYK inh	CHX counter
Cc1cc(C)cc(NC(=S)NCc2cccs2)c1	3%	2%	2%	26*	-15%	-2
O=C(Cc1ccccc1)O/N=C1\CCCc2ccccc21	-1%	-2%	13%	45	2%	-1
CS(=O)(=O)Nc1cccc(-c2cncnc2Nc2ccc(F)cc2)c1	/	-8%	/	/	/	/
COC(=O)C1=C(c2ccccc2)c2ccccc2S(=O)(=O)N1CC(=O)Nc1ccc(F)c(F)c1	/	/	/	/	-4%	/
CC(=O)c1ccc(-c2ccc(C3C4C=CCCC4(C)C(=O)N3Cc3ccccc3)c(F)c2)cc1 (stereo unspecified)	/	1%	/	-16	/	-7
Cc1cccc(NC(=S)NNC(=O)c2csc3c2CCC(C)C3)c1 (stereo unspecified)	-2%	29%	-1%	36	-12%	12
CCOc1ccc(C(=O)Nc2cccc(-c3nc4ccccc4[nH]3)c2C)cc1[N+](=O)[O-]	1%	1%	12%	-10	-9%	-3
CSc1ccccc1OCc1cc(C(=O)N2CCCC(C)C2)no1 (stereo unspecified)	-7%	/	1%	89*	1%	27*
Cc1nn(-c2ccccc2)c(Cl)c1/C=N/NC(=O)c1cccnc1	-9%	5%	-3%	27	-2%	33*
CCCNc1nc(NCc2ccccc2OC)c2cnn(C)c2n1	/	/	/	/	6%	/
Cc1ccc(NC(=O)C(=O)NC2CCCCC2)cc1	-9%	0%	-4%	3	2%	12*
O=C(NCCc1ccccc1)Nc1cccc(Cl)c1	4%	-12%	34%	40	-1%	49*
Cc1occc1C(=O)N/N=C/c1cccs1	14µM*	/	-20%	84*	-17%	33*
NC(N)=Nc1nc2ccc([N+](=O)[O-])cc2[nH]1	-2%	-5%	11%	24	-7%	9.4*
c1ccc(C2=Nc3ccccc3NC(c3ccccc3)C2)cc1 (stereo unspecified)	2%	-28%	?	126*	1%	36*
Cc1ccc(-c2cc(-c3ccc(F)cc3)c(C#N)c(N)n2)o1	-21%	?	?	-7	?	0
CCCC(=O)NC(C)c1nc2ccccc2[nH]1 (stereo unspecified)	1%	-4%	-2%	6	3%	-2
COC(=O)c1ccc(-n2c(C)cc(C(=O)CSc3cccc[n+]3[O-])c2C)cc1	-13%	0%	1%	-23	-4%	5
Cc1cc(Nc2ccccc2)n(-c2nc3ccccc3[nH]2)n1	1%	?	35µM*	11	-5%	1
Cc1sc2ncn(CC(=O)Nc3ccc(C(C)C)cc3)c(=O)c2c1S(=O)(=O)N1CCN(c2ncccn2)CC1	/	/	/	/	-1%	/
O=C1OC(c2cccs2)=N/C1=C/c1ccc(-c2cccc(C(=O)O)c2)o1	1%	-21%	4%	27	-14%	26*
O=C(Nc1ccccc1)OCCCc1ccccc1	5%	-9%	-7%	133*	-11%	50*
CCOc1ccc(-c2nc(C#N)c(NCc3ccc4c(c3)OCO4)o2)cc1	4%	5%	15%	2	2%	20
COC(=O)c1ccc(COC(=O)c2cccn2C)o1	1%	-2%	-11%	140*	0%	24*
CC(=O)COc1ccc2cc(-c3ccccc3)c(=O)oc2c1	-6%	-8%	4%	73*	2%	42*
SMILES	LmPK inhibitor	FBPA Giardia inh	RE007 growth inh	Shiga inhibitor	Tb PYK inh	CHX counter
COc1ccc(C2=NN(CN3C(=O)C(=O)c4ccccc43)C(c3ccc(OC)cc3)C2)cc1 (stereo unspecified)	-2%	-9%	-5%	131*	-16%	76*
CCc1ccc(CN2CCN(Cc3ccc(SC)cc3)CC2)cc1	-6%	18µM*	6%	-3	19%	-8
Clc1ccc(OCCSc2ncccn2)c(Br)c1	-8%	5%	-17%	118*	-4%	41*
CCCCCNC(=O)CCn1c(=O)oc2ccccc21	-2%	-1%	-1%	10	0%	-1
COc1cccc(C(=O)NNC2=C(C(=O)C(F)(F)F)CCC2)c1	-4%	6%	5%	68*	-2%	41*
Cc1ccccc1NC(=O)Nc1ccc2c(c1)CCC2	2%	1%	-4%	104*	7%	28*
Fc1cccc2sc(Nc3nc4cc5c(cc4s3)OCO5)nc12	-8%	20%	-9%	116*	-5%	70*
O=C1NC(c2ccccc2)=N/C1=C/c1ccco1	?	?	-12%	72*	-5%	39*
CCOC(=O)C(NC(=O)c1ccccc1)(OCc1ccccc1)C(F)(F)F (stereo unspecified)	-2%	-5%	-3%	-3	1%	-2
CSc1nnc(-c2sc(-c3ccccc3)nc2C)n1C	-5%	0%	19%	55	-9%	12*
C(=C\c1ccccc1)/C=N/Nc1nc2ccccc2[nH]1	-12%	8%	-11%	89*	3%	27*
Cc1csc2nc(CCNS(=O)(=O)c3ccccc3)cn12	/	/	/	/	-5%	/
COc1cc(OC)c(NC(=O)CCc2nc(C3=CCN(Cc4cccc(Cl)c4)CC3)no2)cc1Cl	/	/	/	/	-2%	/
COc1ccc(Cl)cc1NC(=S)N1CCCC1	-3%	0%	-23%	-22	3%	11
Cc1c(Br)c(C(=O)N2CCc3ccccc32)nn1C	-23%	-1%	4%	62*	-9%	91*
Cn1c(=O)[nH]c(=O)c2c1nc(Br)n2C/C=N/Nc1ccccc1	-2%	-3%	180%	-6	0%	9
O=C(NCC(=O)N1CCN(c2ncccn2)CC1)c1cccs1	-2%	3%	-1%	46	1%	33*
COCCn1c(=O)c(-c2cccs2)nc2cnc(Oc3cccc(Cl)c3)nc21	/	-23%	/	/	-2%	/
O=C(CC1CCCC1)NCCc1cn2ccccc2n1	6%	-8%	3%	24	-18%	12
Cn1c(=O)c2c(n3c4ccccc4nc13)NC(=O)CC2c1ccccc1F (stereo unspecified)	/	/	/	/	3%	/
COCC(C)NC(=O)c1cc(-c2cccc(OC)c2)on1 (stereo unspecified)	-11%	3%	-18%	81*	0%	28*
c1ccc(CCNc2nc(-c3ccccc3)cs2)cc1	/	/	/	/	-8%	/

High-throughput results: PubChem BioAssay, National Center for Advancing Translational Sciences (NCATS)
